Screening results from PubChem.
TDP1 cell noCPT: qHTS for Inhibitors of human tyrosyl-DNA phosphodiesterase 1 (TDP1): qHTS in cells in absence of CPT; DT40 Tdp1-/- hTDP1 cells, no CPT, ATP luminescence, 48 h; Potency, µM (highest dose often 46.2 µM), actives largely listed as inhibitors; 15% of 420,000 active; AID 686978, 2013; note: nearly all actives have a fitted effect of over 55% in size
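Readout: luminescence from CellTiter-Glo after 30 min in the dark at RT. Cells: DT40 Tdp1-/- with stable hTDP1, 400/well. Exposure: compounds alone, ≥48 hr, 37 °C.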
DT40 TDP1 CPT: DT40-hTDP1 cell growth loss with CPT; AID 686979; 12% of 420,000 active; chicken DT40 Tdp1-/-;hTDP1 cells + 20 nM CPT, ATP luminescence, 48 h; Potency, µM (highest dose often 46.2 µM), actives largely listed as inhibitors; note: nearly all actives have a fitted effect of over 55% in size
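Chicken DT40 Tdp1-/- cells complemented with human TDP1, 400 cells/well, exposed to compounds plus 20 nM camptothecin for at least 48 h at 37 C; viability read as ATP content by CellTiter-Glo luminescence.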
IL1B secr inh: blocks inflammasome-driven IL-1 beta release; 4.7% of 360,000 active; activity change, % at 57.5 µM; AID 743279; THP-1 LPS/ATP IL-1B secretion, AlphaLISA, 16 h; stronger effect = lower value; in the data active = activity change below about -50%; inconclusive = mostly about -30% to -49%
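THP-1 cells pretreated 1 hr with compounds (up to 57.5 uM final), then stimulated with LPS (250 ng/mL final) plus ATP (1.25 mM final); secreted IL-1B measured by AlphaLISA after 16 hr, decreased signal indicating inhibition.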
HT1080 IDH1KD tx: kills HT-1080 cells with IDH1 knockdown; HT-1080 IDH1 knockdown viability, ATP luminescence, 48 h; Potency, µM (titrated, usually from 46.1 µM), actives largely listed as cytotoxic; 2% of 360,000 active
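CellTiter-Glo luminescence after 48 h compound exposure at 37 degrees C of IDH1-knockdown HT-1080 cells in 5% FBS RPMI. %Activity scaled between DMSO wells and cell-free media wells, with curves fitted and assigned curve classes.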
HT1080NT lethal: kills 2HG-producing HT-1080-NT fibrosarcoma cells. HT-1080-NT fibrosarcoma viability, CellTiter-Glo ATP luminescence, 48 h. Potency, µM (top dose mostly 46.1 µM), actives largely listed as cytotoxic. 1.6% of 360,000 active. AID 686970;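 note: NT is the 2HG producing partner of a matched IDH1 knockdown line; nearly all actives have a fitted effect of over 55% in size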
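Toxicity toward the 2HG-producing NT line was scored as %Activity, normalised to DMSO and no-cell wells, from CellTiter-Glo luminescence after 48 hours' treatment.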
Each line names hits and unclear results; the compound was inactive in the other large screens. Most compounds without a hit are left out; they make up all but 19% or so of the library. Unless noted, calls come from the whole dose curve; as a rule, active = well fitted curve in the direction sought with a large enough effect; inconclusive = small, poorly fitted or top-dose-only effect, or another doubt; inactive = no such curve, though single readings can be large; an effect the other way counts as inactive or inconclusive.

Cc1ccc(S(=O)(=O)N/N=C/c2cc(Br)c(C)o2)cc1	TDP1 cell noCPT inconclusive, DT40 TDP1 CPT 16µM
COc1ccc(C)cc1NC(=O)CN1CCCN(S(=O)(=O)c2ccc(Br)cc2)CC1	TDP1 cell noCPT 9.2µM, DT40 TDP1 CPT inconclusive
O=C(c1ccc([N+](=O)[O-])cc1)N(Cc1ccc(Cl)cc1Cl)N1C(=O)CCCC1=O	none
CCCn1c(SC(C)C(=O)N2CCOCC2)nc2ccc(Br)cc2c1=O (stereo unspecified)	TDP1 cell noCPT inconclusive
COc1ccc(OC)c(NC(=O)CC2SC(=Nc3ccccc3)N(CCc3ccccn3)C2=O)c1 (stereo unspecified)	TDP1 cell noCPT inconclusive, DT40 TDP1 CPT 23µM, IL1B secr inh inconclusive
COc1ccc(N2CCCn3c2nc2c3c(=O)n(CCc3ccccc3)c(=O)n2C)cc1	TDP1 cell noCPT 15µM, DT40 TDP1 CPT inconclusive
O=C(NNC(=O)c1ccccn1)c1ccc(OC(F)F)cc1	TDP1 cell noCPT 4.6µM, DT40 TDP1 CPT 5.8µM, HT1080 IDH1KD tx 21µM, HT1080NT lethal inconclusive
Cc1ccn2c(NC3CCCC3)c(-c3ccccn3)nc2c1	TDP1 cell noCPT 6.5µM, DT40 TDP1 CPT 18µM, IL1B secr inh -96, HT1080 IDH1KD tx inconclusive, HT1080NT lethal inconclusive
O=C(NCCC1=CCCCC1)c1ccc2c(c1)N(Cc1ccc(F)cc1)C(=O)c1ccccc1S2(=O)=O	TDP1 cell noCPT 7.3µM, DT40 TDP1 CPT 21µM (no result: IL1B secr inh, HT1080 IDH1KD tx, HT1080NT lethal)
CCN(C(=O)c1cc2cc3ccc(C)cc3nc2o1)c1ccc(OC)cc1	TDP1 cell noCPT inconclusive, IL1B secr inh -51.6, HT1080NT lethal inconclusive
CCOC(CNC(=O)c1cccn2c(=O)c3cc(Cl)ccc3nc12)OCC	TDP1 cell noCPT 13µM, DT40 TDP1 CPT 11.6µM
CN1CCN(c2ccccc2NC(=O)c2ccc(-c3ccc(Br)cc3)o2)CC1	TDP1 cell noCPT 3.3µM, DT40 TDP1 CPT 3.3µM, HT1080 IDH1KD tx 2.6µM, HT1080NT lethal inconclusive
Cc1n(Cc2ccccc2)c2ccccc2[n+]1Cc1ccccc1	TDP1 cell noCPT 0.73µM, DT40 TDP1 CPT 1.2µM, IL1B secr inh -72, HT1080 IDH1KD tx inconclusive
CN(C)S(=O)(=O)c1cccc(C(=O)Nc2ccc3c(c2)CCC3)c1	TDP1 cell noCPT 18.4µM, DT40 TDP1 CPT 16.4µM
CCOC(=O)c1cc(-c2ccc(C)cc2)n(CC(=O)Nc2ccc(OC)c(Cl)c2)c1C	TDP1 cell noCPT 16.4µM, DT40 TDP1 CPT 18.4µM (no result: IL1B secr inh, HT1080 IDH1KD tx, HT1080NT lethal)
Cc1ccc(C(=O)NCCCN2CCOCC2)cc1Cl	none
S=C(NC1CCCC1)N1CCOCC1	none
O=C(/C=C1\OCc2ccccc21)OCc1ccccc1	TDP1 cell noCPT inconclusive, DT40 TDP1 CPT inconclusive
COC(=O)[C@@]1(Cc2ccc(F)cc2)[C@H]2c3cc(C(=O)N(C)C)n(Cc4ccccn4)c3C[C@H]2CN1C(=O)c1ccccc1	TDP1 cell noCPT inconclusive, DT40 TDP1 CPT inconclusive
COc1ccc(COc2cccc(C=O)c2)cc1	TDP1 cell noCPT 4.61µM, DT40 TDP1 CPT 3.66µM
COc1ccccc1N1CCN(c2nc3ccccc3nc2C(C#N)C(=O)OC(C)C)CC1 (stereo unspecified)	TDP1 cell noCPT 21µM, DT40 TDP1 CPT inconclusive
COc1ccc(CCNC(=S)NCc2cccs2)cc1OC	TDP1 cell noCPT inconclusive, DT40 TDP1 CPT inconclusive
CCSCC(C)(C)n1[nH]c2ccccc2c1=O	TDP1 cell noCPT inconclusive, DT40 TDP1 CPT inconclusive
O=C(NCCN1CCOCC1)c1ccc2c(c1)N(Cc1c(F)cccc1Cl)C(=O)c1ccccc1S2	TDP1 cell noCPT inconclusive, DT40 TDP1 CPT inconclusive
COc1ccc(NC(=O)NCCN2CCN(c3cccc(Cl)c3)CC2)cc1	TDP1 cell noCPT inconclusive
COC(=O)C(C(=O)Nc1nc2ccccc2s1)C1CCCC1 (stereo unspecified)	none
CCn1cc(CN2CCCC(C(=O)Nc3ccc(-c4cscn4)cc3)C2)c(C)n1 (stereo unspecified)	none
Cc1cc(C(=O)CSc2cccc[n+]2[O-])c(C)n1-c1ccc(OC(F)F)cc1	TDP1 cell noCPT inconclusive, DT40 TDP1 CPT 21µM
Cc1ccc2c(c1)C1CN(C)CCC1N2C(=O)COc1ccc(N(C)C(=O)c2ccccc2)cc1 (stereo unspecified)	TDP1 cell noCPT 13µM, DT40 TDP1 CPT 5.2µM
Cc1ccsc1C(=O)N1CCCC1(C)C(=O)NCC(C)C (stereo unspecified)	none
COc1ccc(S(=O)(=O)Nc2cccc(-c3ccc4nncn4n3)c2)cc1F	TDP1 cell noCPT 2.3µM, DT40 TDP1 CPT 2.3µM, HT1080 IDH1KD tx 2.3µM, HT1080NT lethal 4.6µM
CCCC(=O)NC(c1ccccc1)c1ccc2cccnc2c1O (stereo unspecified)	TDP1 cell noCPT 1.5µM, DT40 TDP1 CPT 3.7µM, HT1080 IDH1KD tx inconclusive
O=C(C[n+]1cccc2cccc(O)c21)c1ccc(Br)cc1	none (no result: IL1B secr inh, HT1080 IDH1KD tx, HT1080NT lethal)
Cc1ccc2nc3n(c(=O)c2c1)-c1ncccc1C(=O)NC3Cc1ccccc1 (stereo unspecified)	TDP1 cell noCPT inconclusive, DT40 TDP1 CPT inconclusive
O=C1CCCN2N=C(SCC(=O)Nc3ccc(Cl)cc3)SC2=N1	none
CCCc1nc2sc3ccccc3c(=O)c2c(=O)n1Cc1ccco1	TDP1 cell noCPT inconclusive, DT40 TDP1 CPT inconclusive
CSCCC(NS(=O)(=O)c1ccc2c(c1)oc(=O)n2C)C(=O)Nc1ccc(F)c(Cl)c1 (stereo unspecified)	TDP1 cell noCPT inconclusive (no result: IL1B secr inh, HT1080 IDH1KD tx, HT1080NT lethal)
COc1ccc(/C=C/C(=O)Nc2ccc(-n3nncc3-c3ccccc3)cc2)cc1OC	TDP1 cell noCPT 8.2µM, DT40 TDP1 CPT 20.6µM
COc1ccc(OCC(=O)O/N=C(\N)Cc2ccc(Cl)cc2)cc1	none
CCOc1ccccc1CNC(=O)c1c([N+](=O)[O-])c(C)nn1C	TDP1 cell noCPT inconclusive
COc1cc(NC(=O)COC(=O)c2nc3nc(C)cc(C)n3n2)cc(OC)c1	none
CCOC(=O)N1CCN(C(=O)c2cccn3c(=O)c4cc(Cl)ccc4nc23)CC1	none
O=C(CN(CC1CCCO1)C(=O)CNS(=O)(=O)c1ccc(F)cc1)NC1CCCCC1 (stereo unspecified)	TDP1 cell noCPT inconclusive
CCCCCCOC(=O)C(C#N)c1nc2ccccc2nc1N1CCN(CC)CC1 (stereo unspecified)	TDP1 cell noCPT 21µM, DT40 TDP1 CPT inconclusive, IL1B secr inh inconclusive, HT1080 IDH1KD tx 23µM, HT1080NT lethal 16µM
CCOc1ccc(C2=C(C=Nc3c(C)n(C)n(-c4ccccc4)c3=O)C(c3ccc(F)cc3)c3ccccc3O2)cc1 (stereo unspecified)	TDP1 cell noCPT inconclusive, DT40 TDP1 CPT 23µM
Cc1nn(Cc2ccc(Cl)cc2Cl)c(C)c1NC(=O)C1C2CCC(O2)C1C(=O)O (stereo unspecified)	TDP1 cell noCPT 14.6µM, DT40 TDP1 CPT inconclusive
